Screening results (PubChem)
Compounds with a hit are over-represented: about 6.5% of the library has one in this group of screens.
IL1B secr inh: qHTS for Inhibitors of Inflammasome Signaling: IL-1-beta AlphaLISA Primary Screen; THP-1 LPS/ATP IL-1B secretion, AlphaLISA, 16 h; stronger effect = lower value; activity change, % at 57.5 µM; 360,000 compounds, 4.7% hits; AID 743279, 2014; in the data active means activity change below about -50%; inconclusive means mostly about -30% to -49%; further: on the % scale 0 is the no-effect control and ±100 the full control effect
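THP-1 cells pretreated 1 hr with compounds (up to 57.5 uM final), then stimulated with LPS (250 ng/mL final) plus ATP (1.25 mM final); secreted IL-1B measured by AlphaLISA after 16 hr, decreased signal indicating inhibition.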
TGFb inhibitor: qHTS for Inhibitors of TGF-b. HepG2 CAGA-GFP TGF-b/SMAD3 reporter, GFP fluorescence, 18 h; TGF-beta stimulated, 500 pg/mL final. Potency, µM (top dose mostly 46.1 µM), inactives show top-dose activity, negative = inhibition, actives largely listed as inhibitors. 410,000 compounds, 1.2% hits; further: potency means the concentration at half of the fitted maximal effect; on the % scale 0 is the no-effect control and ±100 the full control effect; nearly all actives have a fitted effect of over 65% in size
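GFP signal (ex488/em500-530) from TGF-beta-stimulated HEPG2 CAGA-GFP cells, 500 pg/mL final, 18 h at 37 degrees C in DMEM plus 1% FBS, normalized to unstimulated and DMSO-stimulated controls.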
Giardia killer: Small Molecules that selectively kill Giardia lamblia: qHTS | activity change, % at 7.66 µM, hits read low | Giardia lamblia trophozoite viability | 340,000 compounds, 0.15% hits; in the data active means activity change below about -80%; inconclusive means between about -30% and that limit;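 further: parasites exposed to compound for two days anaerobically before the ATP read; on the % scale 0 is the no-effect control and ±100 the full control effect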
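Media and compound were dispensed first, then trophozoites at 100 cells/well; plates sat 48 hrs at 37 deg C without oxygen before ATP luminescence reagent was added and read after 15-30 min at room temperature.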
HT1080-NT tox: qHTS for induction of synthetic lethality in tumor cells producing 2HG: qHTS for the HT-1080-NT fibrosarcoma cell line; AID 686970, 2013; Potency, µM (titrated, usually from 46.1 µM), inactives show top-dose activity, negative = less viability, actives largely listed as cytotoxic; 360,000 compounds, 1.6% hits; HT-1080-NT fibrosarcoma viability, CellTiter-Glo ATP luminescence, 48 h;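 further: NT is the 2HG producing partner of a matched IDH1 knockdown line; potency means the concentration at half of the fitted maximal effect; 0% = DMSO-treated cells and -100% = media-only wells without cells; nearly all actives have a fitted effect of over 55% in size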
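Viability of the 2HG-overproducing fibrosarcoma line after 48 hours of compound exposure at 37 degrees C was determined by luminescence with CellTiter-Glo, and concentration-effect curves were then fitted and categorized.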
HepG2 viability: qHTS for Inhibitors of TGF-b: Cytotox Counterscreen | 410,000 compounds, 0.76% hits | AID 588856, 2011 | Potency, µM (highest dose often 46.1 µM), inactives show at the highest dose activity change, negative = cytotoxicity, most hits filed as cytotoxic | HepG2 CAGA-GFP viability, ATP luminescence, 18 h; further: potency means the concentration at half of the fitted maximal effect
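HepG2 CAGA-GFP cells (1000/well, DMEM with 1% FBS) received compound, then TGF-beta at 500 pg/mL final, and were incubated 18 hours at 37 degrees C. Viability was read by CellTiter-Glo luminescence. Media-only wells were set as complete cell-killing and DMSO as no toxicity.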
HT1080 IDH1KD tx: qHTS for induction of synthetic lethality in tumor cells producing 2HG: qHTS for the HT-1080-IDH1KD cell line; Potency, µM (series often up to 46.1 µM), for inactives: at the top dose activity, negative = toxicity, most hits filed as cytotoxic; HT-1080 IDH1 knockdown viability, ATP luminescence, 48 h; 360,000 compounds, 2% hits;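 further: potency means the concentration at half of the fitted maximal effect; 0% = DMSO wells and -100% = cell-free medium wells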
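CellTiter-Glo luminescence after 48 h compound exposure at 37 degrees C of IDH1-knockdown HT-1080 cells in 5% FBS RPMI. %Activity scaled between DMSO wells and cell-free media wells, with curves fitted and assigned curve classes.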
Starred values were filed as active, the others as inactive; ? = inconclusive; . = no result shown; [ ] = another dose, or the depositor's remark. Unless noted, the call rests on the fitted dose curve; in most records, active means well fitted curve in the direction sought with a large enough effect; inconclusive means small, poorly fitted or top-dose-only effect, or another doubt; inactive means no such curve, though single readings can be large; an effect the other way counts as inactive or inconclusive.

SMILES	IL1B secr inh	TGFb inhibitor	Giardia killer	HT1080-NT tox	HepG2 viability	HT1080 IDH1KD tx
CCOC(=O)N1CCN(CC(=O)Nc2ccc(F)c(F)c2F)CC1	3.2	5.2%	7.5	18.9%	-1.3%	14.8%
COCC(=O)N1CCCC(C(=O)c2ccc(Oc3ccccc3)cc2)C1 (stereo not given)	0.0	?	8.7	-15.6%	4.9%	-1.4%
COc1cc(/C=N/Nc2nc3ccccc3s2)ccc1OC(=O)c1ccccc1F	-71.2*	5.8%	-4.3	-17.8%	-2.0%	?
O=C(c1csc2ccccc12)N1CCN(c2ccc(Cl)c(Cl)c2)CC1	-12.6	-7.1%	-2.3	1.3%	7.9%	21.9%
CC1C(c2ccccc2)N(C)C(c2ccccc2)C(C)C1(O)C#Cc1ccccc1 (stereo not given)	-65.1*	11.2µM*	-3.0	-7.5%	-31.5%	?
CCOC(=O)c1sc2nc(C)nc(SCC(=O)NC3CCS(=O)(=O)C3)c2c1C (stereo not given)	-5.9	13.9%	3.6	0.2%	-32.1%	-9.4%
O=C(Nc1ccccc1F)c1nc(S(=O)(=O)Cc2ccccc2F)ncc1Cl	.	4.47µM*	.	.	8.91µM*	.
COc1cc(C2=NOC(C(=O)NCc3cccs3)C2)cc(OC)c1OC (stereo not given)	0.0	-12.8%	-15.2	5.8µM*	-19.7%	7.31µM*
COc1ccc(-c2nnc(NC(=O)c3ccc(S(=O)(=O)N4CCCc5ccccc54)cc3)o2)cc1	15.3	?	-9.8	11.2µM*	-2.8%	11.2µM*
COc1ccc(N(C(=O)c2ccco2)C(C(=O)NC2CCCCC2)c2cccs2)cc1OC (stereo not given)	5.6	-2.5%	2.2	0.6%	1.0%	-2.1%
Cc1ccc(NS(=O)(=O)c2ccc(-c3cnc(C4CC4)o3)cc2)cc1	17.3	?	-13.9	?	-14.3%	?
COc1cccc(C2c3[nH]c4ccccc4c3C[C@H]3C(=O)N(CCCOC(C)C)CC(=O)N23)c1 (stereo not given in full)	6.7	-15.5%	-0.3	16.2%	-16.4%	9.3%
CCC(OC(=O)c1ccc(S(C)(=O)=O)c([N+](=O)[O-])c1)C(=O)NC1C2CC3CC(C2)CC1C3 (stereo not given)	.	4.47µM*	.	.	5.62µM*	.
O=C(Nc1ccc(Oc2cccc(C(F)(F)F)c2)nc1)c1cccs1	-77.7*	?	-18.5	-18.8%	-43.3%	?
N#CC1=C(N)Oc2cc(N)ccc2C1c1ccccc1Cl (stereo not given)	46.2	-20.5%	-1.1	-10.3%	-6.9%	-25.3%
NNc1nccc(Nc2ccccc2C(=O)O)n1	-66.5*	?	27.8	-10.9%	-12.5%	-18.0%
CC(=O)c1ccc(Nc2nc(C(N)COCc3ccccc3)cs2)cc1 (stereo not given)	-23.1	-3.8%	.	-0.6%	-23.5%	-8.7%
Cc1ccc(C(=O)NC2CCS(=O)(=O)C2)cc1S(=O)(=O)N1CCCCC1 (stereo not given)	24.4	-18.9%	-29.3	-3.5%	-3.0%	-1.3%
CCCCN1C(=O)C(=O)c2cc(Cl)ccc21	37.7	12.6µM*	14.1	25.9µM*	-86.4%	20.6µM*
O=C(NCC(c1ccco1)N1CCCCC1)c1ccc(COc2ccccc2)cc1 (stereo not given)	-72.1*	8.3%	-1.4	-0.5%	-10.4%	-10.1%
O=C(CSc1ncnc2c1nnn2Cc1ccccc1)NC1CCCCC1	-94.8*	6.5%	-10.1	1.8%	-5.6%	7.3%
Cn1ccnc1C(O)c1cc(C(C)(C)C)c(O)c(C(C)(C)C)c1 (stereo not given)	-92.9*	15.8µM*	16.4	15.8µM*	-80.9%	5.4%[9.24 µM]
CC1(C)CC1C(=O)Nc1ccc([N+](=O)[O-])cc1Br (stereo not given)	1.6	12.8%	-19.0	12.1%	-0.2%	1.1%
Cn1c(=O)c([N+](=O)[O-])c(NCc2ccccc2Cl)c2ccccc21	-78.6*	-21.8%	-2.1	-9.0%	-3.2%	-12.8%
O=C(Nc1cccc(NC(=O)c2ccc(Br)o2)c1)c1ccccc1	?	7.5%	-19.0	-13.9%	6.4%	-22.0%
SMILES	IL1B secr inh	TGFb inhibitor	Giardia killer	HT1080-NT tox	HepG2 viability	HT1080 IDH1KD tx
CCOC(=O)N1CCN(c2ncc3c(n2)CC(c2ccc(OC)c(OC)c2)CC3=O)CC1 (stereo not given)	.	0.5%	.	.	5.8%	.
CCCCNc1cc(NC(C)=O)cc2cc(OC)c(OC)cc12	51.7	10µM*	9.0	-21.1%	-31.1%	-20.7%
Cc1cc(C)c(S(=O)(=O)Nc2ccc3c(c2)CCC3)c(C)c1	?	17.8µM*	-22.7	23.1µM*	-87.3%	?
Cn1cccc1-c1nc2ccc(NC(=O)c3ccccc3)cc2[nH]1	0.4	2.3%	-9.6	8.2%	-32.5%	5.4%
CC(Oc1cccnc1[N+](=O)[O-])C(=O)Nc1ccc(F)cc1 (stereo not given)	-15.6	32.6%	?	4.9%	14.7%	-8.9%
CCN(CC)c1ccc2cc(-c3nc4ccccc4[nH]3)c(=O)oc2c1	5.0	147.0%	-108.2*	0.5%	-2.0%	11.0%
Cn1nc(C(F)(F)F)c(-c2ccc(Br)cc2)c1NC(=O)Nc1ccc(F)cc1F	.	?	6.1	?	-5.5%	18.4µM*
O=C(Nc1cc2c(cc1Cl)-c1ccc([N+](=O)[O-])cc1C2=NO)C(F)(F)F	-65.0*	?	-9.0	8.4%	-93.0%	6.5%
CCOc1ccccc1NC(=O)Nc1ccc2c(c1)OCO2	?	-0.3%	0.3	-13.0%	-22.0%	-14.2%
Cc1ccccc1NC(=O)COC(=O)c1cccc(S(=O)(=O)N2CCCCC2)c1	0.2	-7.3%	22.3	-1.2%	-17.3%	-5.7%
Cc1ccc(C(=O)N/C(=C/c2ccco2)C(=O)NCCc2c[nH]c3ccccc23)cc1	-28.6	-2.3%	-7.3	-0.1%	-5.9%	-10.3%
S=Cc1nc2ccccc2[nH]1	.	-1.0%	.	.	-1.1%	.
CNC(=O)c1cc(NC(=O)CCn2nc(-c3ccc(C)cc3)c3ccccc3c2=O)ccc1OC	-50.5*	1.3%	10.3	17.3%	-38.7%	-5.6%
Cc1ccc(CNC(=O)CCC2CCCN(Cc3ccc4cccc(F)c4n3)C2)o1 (stereo not given)	-10.0	5.3%	-1.3	3.7%	7.9%	-1.0%
CCOC(=O)C1=CCCN(S(=O)(=O)c2ccc(C)cc2)C1	28.0	-20.5%	.	-0.6%	-43.8%	9.9%
Cc1nc(-c2ccccc2)cc(-c2ccccc2)n1	27.2	1.6%	18.3	0.5%	-5.9%	-2.4%
N#C/C(=C\Nc1ccc2cn[nH]c2c1)c1nc(-c2ccc(Cl)cc2)cs1	48.2	14.3%	-11.2	18.4µM*	-21.3%	14.6µM*
